Data reported in PubChem BioAssay AID1159580 (chemical genetic matrix, 2015).
The campaign covered roughly 5,500 compounds. About 2,000 (36%) were called active. Inconclusive results (about 18%) are left out. Cut-off read from the data, not from the text of the source: active = normalized growth mostly below about 0.91 (no sharp cut-off); inconclusive = no clear call, values can overlap the other calls; inactive = mostly above about 0.92. The list shows a part of the results.

Assay: chemical genetic growth profiling, strain panel (AID 1159580);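 note: tested at 20 µM; growth read once vehicle control cultures reached saturation at 30 °C; 1 = growth at the plate median or of vehicle wells; lower values mean less growth of the strain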
Conditions: growth OD

Measured: normalized growth

Cc1cccc(Nc2ccccc2C(=O)O)c1C
active: S. cerevisiae deletion strains, locus YKL009W, strain mrt4, stronger effect = lower value 0.874 | S. cerevisiae deletion strains, locus YKL190W, strain CNB1, stronger effect = lower value 0.908 | S. cerevisiae deletion strains, locus YKR001C, strain vps1, stronger effect = lower value 0.676 | S. cerevisiae deletion strains, locus YKR026C, strain gcn3, stronger effect = lower value 0.877 | S. cerevisiae deletion strains, locus YKR091W, strain srl3, stronger effect = lower value 0.909 | S. cerevisiae deletion strains, locus YLL041C, strain sdh2, stronger effect = lower value 0.901 | S. cerevisiae deletion strains, locus YLR039C, strain RIC1, stronger effect = lower value 0.597 | S. cerevisiae deletion strains, locus YLR102C, strain apc9, stronger effect = lower value 0.876 | S. cerevisiae deletion strains, locus YLR262C, strain YPT6 (second series), stronger effect = lower value 0.749 | S. cerevisiae deletion strains, locus YLR268W, strain sec22, stronger effect = lower value 0.869 | S. cerevisiae deletion strains, locus YLR330W, strain CHS5, stronger effect = lower value 0.87 | S. cerevisiae deletion strains, locus YLR342W, strain FKS1 (second series), stronger effect = lower value 0.756 | S. cerevisiae deletion strains, locus YLR342W, strain FKS1, stronger effect = lower value 0.897 | S. cerevisiae deletion strains, locus YLR371W, strain rom2, stronger effect = lower value 0.858 | S. cerevisiae deletion strains, locus YLR384C, strain iki3, stronger effect = lower value 0.894 | S. cerevisiae deletion strains, locus YLR418C, strain cdc73, stronger effect = lower value 0.775 | S. cerevisiae deletion strains, locus YML016C, strain PPZ1, stronger effect = lower value 0.886 | S. cerevisiae deletion strains, locus YML032C, strain rad52, stronger effect = lower value 0.891 | S. cerevisiae deletion strains, locus YML124C, strain tub3, stronger effect = lower value 0.843 | S. cerevisiae deletion strains, locus YMR078C, strain ctf18, stronger effect = lower value 0.838 | S. cerevisiae deletion strains, locus YMR129W, stronger effect = lower value 0.908 | S. cerevisiae deletion strains, locus YMR223W, strain ubp8, stronger effect = lower value 0.869 | S. cerevisiae deletion strains, locus YMR231W, strain pep5, stronger effect = lower value 0.9 | S. cerevisiae deletion strains, locus YNL071W, strain lat1, stronger effect = lower value 0.897 | S. cerevisiae deletion strains, locus YNL183C, strain NPR1, stronger effect = lower value 0.805 | S. cerevisiae deletion strains, locus YNL298W, strain CLA4, stronger effect = lower value 0.844 | S. cerevisiae deletion strains, locus YNL307C, strain MCK1, stronger effect = lower value 0.626 | S. cerevisiae deletion strains, locus YNL322C, strain KRE1 (second series), stronger effect = lower value 0.898 | S. cerevisiae deletion strains, locus YNL322C, strain KRE1, stronger effect = lower value 0.912 | S. cerevisiae deletion strains, locus YNR049C, strain mso1, stronger effect = lower value 0.912 | S. cerevisiae deletion strains, locus YNR052C, strain pop2, stronger effect = lower value 0.878 | S. cerevisiae deletion strains, locus YOL147C, strain pex11, stronger effect = lower value 0.87 | S. cerevisiae deletion strains, locus YOR069W, strain VPS5, stronger effect = lower value 0.893 | S. cerevisiae deletion strains, locus YOR144C, strain elg1, stronger effect = lower value 0.86 | S. cerevisiae deletion strains, locus YOR184W, strain ser1, stronger effect = lower value 0.724 | S. cerevisiae deletion strains, locus YOR265W, strain rbl2, stronger effect = lower value 0.908 | S. cerevisiae deletion strains, locus YOR316C, strain cot1, stronger effect = lower value 0.874 | S. cerevisiae deletion strains, locus YPL051W, strain arl3, stronger effect = lower value 0.906 | S. cerevisiae deletion strains, locus YPL240C, strain hsp82, stronger effect = lower value 0.915 | S. cerevisiae deletion strains, locus YPL241C, strain CIN2, stronger effect = lower value 0.902 | S. cerevisiae deletion strains, locus YPR119W, strain clb2, stronger effect = lower value 0.856 | S. cerevisiae deletion strains, locus YPR163C, strain tif3, stronger effect = lower value 0.893 | S. cerevisiae deletion strains, locus YPR167C, strain met16, stronger effect = lower value 0.87
inactive: S. cerevisiae deletion strains, locus YJR075W, strain HOC1, stronger effect = lower value 0.937 | S. cerevisiae deletion strains, locus YKL068W, stronger effect = lower value 0.985 | S. cerevisiae deletion strains, locus YKL085W, strain MDH1 (second series), stronger effect = lower value 0.972 | S. cerevisiae deletion strains, locus YKL085W, strain MDH1, stronger effect = lower value 0.972 | S. cerevisiae deletion strains, locus YKL160W, strain elf1, stronger effect = lower value 0.921 | S. cerevisiae deletion strains, locus YLL001W, strain dnm1, stronger effect = lower value 0.914 | S. cerevisiae deletion strains, locus YLL026W, stronger effect = lower value 0.952 | S. cerevisiae deletion strains, locus YLR027C, strain aat2, stronger effect = lower value 0.936 | S. cerevisiae deletion strains, locus YLR058C, strain SHM2, stronger effect = lower value 0.906 | S. cerevisiae deletion strains, locus YLR113W, strain HOG1, stronger effect = lower value 0.903 | S. cerevisiae deletion strains, locus YLR221C, strain rsa3, stronger effect = lower value 0.925 | S. cerevisiae deletion strains, locus YLR258W, strain gsy2, stronger effect = lower value 0.924 | S. cerevisiae deletion strains, locus YLR262C, strain YPT6, stronger effect = lower value 0.683 | S. cerevisiae deletion strains, locus YLR320W, strain mms22, stronger effect = lower value 0.894 | S. cerevisiae deletion strains, locus YLR357W, strain rsc2, stronger effect = lower value 0.979 | S. cerevisiae deletion strains, locus YLR370C, strain arc18, stronger effect = lower value 0.913 | S. cerevisiae deletion strains, locus YML120C, strain ndi1, stronger effect = lower value 0.922 | S. cerevisiae deletion strains, locus YMR058W, strain fet3, stronger effect = lower value 0.918 | S. cerevisiae deletion strains, locus YMR125W, strain sto1, stronger effect = lower value 0.955 | S. cerevisiae deletion strains, locus YMR205C, strain PFK2, stronger effect = lower value 0.919 | S. cerevisiae deletion strains, locus YMR263W, strain SAP30, stronger effect = lower value 0.891 | S. cerevisiae deletion strains, locus YMR307W, strain GAS1, stronger effect = lower value 0.672 | S. cerevisiae deletion strains, locus YNL067W, strain RPL9B, stronger effect = lower value 0.926 | S. cerevisiae deletion strains, locus YNL128W, strain TEP1, stronger effect = lower value 0.988 | S. cerevisiae deletion strains, locus YNL153C, strain GIM3, stronger effect = lower value 0.933 | S. cerevisiae deletion strains, locus YNL209W, strain ssb2, stronger effect = lower value 0.939 | S. cerevisiae deletion strains, locus YNL233W, strain BNI4, stronger effect = lower value 0.927 | S. cerevisiae deletion strains, locus YNL248C, strain rpa49, stronger effect = lower value 0.971 | S. cerevisiae deletion strains, locus YNL250W, strain rad50, stronger effect = lower value 0.988 | S. cerevisiae deletion strains, locus YNL271C, strain bni1, stronger effect = lower value 0.941 | S. cerevisiae deletion strains, locus YOL006C, strain TOP1, stronger effect = lower value 0.884 | S. cerevisiae deletion strains, locus YOL012C, strain htz1 1.12 | S. cerevisiae deletion strains, locus YOR001W, strain rrp6, stronger effect = lower value 0.938 | S. cerevisiae deletion strains, locus YOR061W, strain CKA2, stronger effect = lower value 0.894 | S. cerevisiae deletion strains, locus YOR070C, strain gyp1, stronger effect = lower value 0.928 | S. cerevisiae deletion strains, locus YOR080W, strain dia2, stronger effect = lower value 0.941 | S. cerevisiae deletion strains, locus YOR083W, strain WHI5, stronger effect = lower value 0.921 | S. cerevisiae deletion strains, locus YOR106W, strain vam3, stronger effect = lower value 0.94 | S. cerevisiae deletion strains, locus YOR136W, strain idh2, stronger effect = lower value 0.958 | S. cerevisiae deletion strains, locus YOR231W, strain MKK1, stronger effect = lower value 0.919 | S. cerevisiae deletion strains, locus YOR270C, strain vph1, stronger effect = lower value 0.868 | S. cerevisiae deletion strains, locus YOR290C, strain snf2, stronger effect = lower value 0.919 | S. cerevisiae deletion strains, locus YPL055C, strain LGE1, stronger effect = lower value 0.881 | S. cerevisiae deletion strains, locus YPL078C, strain atp4, stronger effect = lower value 0.893 | S. cerevisiae deletion strains, locus YPL106C, strain sse1, stronger effect = lower value 1.05 | S. cerevisiae deletion strains, locus YPL256C, strain CLN2, stronger effect = lower value 0.874 | S. cerevisiae deletion strains, locus YPR141C, strain kar3, stronger effect = lower value 0.981 | S. cerevisiae deletion strains, strain wtn01, stronger effect = lower value 0.911 | S. cerevisiae strains, strain wild type, stronger effect = lower value 0.937
